Eight compounds from PubChem BioAssay (NCATS) can be followed below.

Records with an inconclusive call do not appear. Activity calls are given as the source filed them. Unless noted, calls come from the whole dose curve; as a rule, active = well fitted curve in the direction sought with a large enough effect; inconclusive = small, poorly fitted or top-dose-only effect, or another doubt; inactive = no such curve, though single readings can be large; an effect the other way counts as inactive or inconclusive.

A short description of assay [1]: Cytometric Cell-Based qHTS for Inhibitors of the mTORC1 Signaling Pathway in MEF (Tsc2-/-, p53-/-) Cells (AID 2660).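 Note: percent of cells above a phospho-rpS6 to PI ratio cutoff in each well; series mostly up to about 38 µM.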 In outline:
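Tsc2-/-, p53-/- MEFs (empty vector) exposed to compound 24 h at 37 C, fixed, stained with Alexa-488 anti-phospho-rpS6 Ser235/236 and propidium iodide. Acumen laser scanning; phospho-S6/PI ratio thresholded against 7.5 nM rapamycin, reported as % positive cells.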

The nature of assay [2]: High Content Imaging Cell-Based qHTS for Inhibitors of the mTORC1 Signaling Pathway in MEF (Tsc2-/-, p53-/-) Cells (AID 2666).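 Note: percent of cells scored positive for phospho-rpS6 Ser235/236 immunostaining by imaging.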 In outline:
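Phospho-rpS6 (Ser235/236) immunofluorescence, normalized and scored as % positive cells using rapamycin and DMSO controls, was read in empty-vector Tsc2-/-, p53-/- MEFs after 24 h compound exposure at 37 C; propidium iodide counted cells.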

Assay [3] is described as follows: Cytometry Cell-Based qHTS for Inhibitors of the mTORC1 Signaling Pathway in MEF cells (AID 2668).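 Note: Tsc2-/- p53-/- mouse embryonic fibroblasts stably re-expressing wild-type Tsc2; percent cells positive for phospho-rpS6 Ser235/236 relative to propidium iodide stain; series mostly up to about 38 µM.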 In outline: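 Pathway inhibition in WT Tsc2-rescued Tsc2-/-, p53-/- MEFs is measured as the Alexa-488 phospho-rpS6 to propidium iodide intensity ratio after 24 hrs of compound at 37 degree Celsius. PI-stained cell number gives viability.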
Assay [4] is described as follows: Validation screen for small molecules that induce DNA re-replication in MCF 10A normal breast cells (AID 463097). Note: nearly all actives have a fitted effect of over 60% in size. In outline: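 DNA re-replication was detected as a rise in nuclei with elevated Hoechst fluorescence after a 48 hr compound exposure of MCF 10A cells at 37 C.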
In assay [5] the target is Ubiquitin carboxyl-terminal hydrolase 2 (Homo sapiens) (UniProt O75604). As to the kind of experiment: qHTS Validation Assay for Inhibitors of Ubiquitin-specific Protease USP2a Using CHOP2 as the Reporter (AID 463106). In outline:
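USP2 core (10 nM final) was preincubated with compound 30 min at RT in pH 8.0 Tris/CaCl2/beta-ME/CHAPS buffer. Ub-CHOP2 and reporter substrate (25 nM final each) were then added, with fluorescence (Ex 485/Em 531) read after 60 min. Data were normalized to NEM full inhibition and fitted to concentration-response curves.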

Assay [6] deals with DNA polymerase III PolC-type (Bacillus subtilis (strain 168)) (UniProt P13267). As to the kind of experiment: qHTS Validation Assay for the Inhibitors of DNA Replication in Gram-Positive Bacteria (AID 485295). Note: potency is the fitted concentration of half-maximal effect. In outline: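 Primed replication of single-stranded M13Gori by a four-protein B. subtilis holoenzyme is measured at room temperature. Double-stranded product is quantified by PicoGreen fluorescence after an EDTA stop; inhibition is scaled between DMSO and EDTA controls.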
DNA polymerase III PolC-type (Bacillus subtilis (strain 168)), sequence (P13267 whole entry, looked up): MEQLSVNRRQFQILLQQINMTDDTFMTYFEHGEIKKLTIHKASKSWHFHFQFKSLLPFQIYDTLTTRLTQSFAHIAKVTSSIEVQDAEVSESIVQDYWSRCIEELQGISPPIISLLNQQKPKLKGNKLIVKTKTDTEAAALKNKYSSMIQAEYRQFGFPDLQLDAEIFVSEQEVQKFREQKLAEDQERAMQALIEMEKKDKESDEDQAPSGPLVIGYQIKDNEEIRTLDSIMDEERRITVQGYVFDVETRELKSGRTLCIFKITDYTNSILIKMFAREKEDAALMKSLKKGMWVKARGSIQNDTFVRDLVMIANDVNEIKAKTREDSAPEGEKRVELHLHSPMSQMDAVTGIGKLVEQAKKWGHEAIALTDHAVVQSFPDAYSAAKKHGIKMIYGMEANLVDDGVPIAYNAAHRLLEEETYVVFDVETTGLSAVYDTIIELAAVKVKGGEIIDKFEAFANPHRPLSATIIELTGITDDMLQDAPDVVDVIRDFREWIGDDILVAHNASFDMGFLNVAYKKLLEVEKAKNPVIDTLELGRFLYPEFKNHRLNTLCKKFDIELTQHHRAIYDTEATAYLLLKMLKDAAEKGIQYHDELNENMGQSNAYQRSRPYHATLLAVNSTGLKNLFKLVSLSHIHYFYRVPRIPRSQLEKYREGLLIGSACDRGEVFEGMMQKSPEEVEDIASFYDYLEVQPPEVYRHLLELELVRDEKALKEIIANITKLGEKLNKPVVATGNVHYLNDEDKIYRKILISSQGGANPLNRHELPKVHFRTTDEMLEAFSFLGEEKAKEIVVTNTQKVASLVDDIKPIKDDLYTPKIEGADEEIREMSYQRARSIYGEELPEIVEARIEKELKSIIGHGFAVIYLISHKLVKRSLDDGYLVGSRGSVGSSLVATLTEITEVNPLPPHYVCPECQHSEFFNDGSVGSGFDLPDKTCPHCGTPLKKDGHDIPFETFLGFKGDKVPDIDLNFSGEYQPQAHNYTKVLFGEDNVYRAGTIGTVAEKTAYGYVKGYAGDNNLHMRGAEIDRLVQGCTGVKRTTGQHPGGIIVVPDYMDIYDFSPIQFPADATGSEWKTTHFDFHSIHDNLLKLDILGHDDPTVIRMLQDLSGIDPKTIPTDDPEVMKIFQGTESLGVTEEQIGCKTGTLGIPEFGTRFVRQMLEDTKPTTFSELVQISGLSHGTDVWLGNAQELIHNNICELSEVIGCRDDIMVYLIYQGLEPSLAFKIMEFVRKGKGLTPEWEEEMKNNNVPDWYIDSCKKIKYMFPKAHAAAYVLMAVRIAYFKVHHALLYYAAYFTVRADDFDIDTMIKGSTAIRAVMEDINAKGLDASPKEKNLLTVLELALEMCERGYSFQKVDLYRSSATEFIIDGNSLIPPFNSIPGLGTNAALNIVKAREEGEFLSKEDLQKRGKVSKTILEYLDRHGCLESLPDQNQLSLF

Assay [7] concerns the target Tumor susceptibility gene 101 protein (Homo sapiens) (UniProt Q99816). As to the kind of experiment: qHTS Validation Assay for Iinhibitors of HIV-1 Budding by Blocking the Interaction of PTAP/TSG101 (AID 485342; calls by dose curve). A digest of the protocol:
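Fluorescence anisotropy measured PTAP-Tsg101 interaction. Final concentrations were 10 uM protein domain and 50 nM labeled peptide, equilibrated 20 min at room temperature.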

Assay [8] can be described thus: qHTS Validation Assay to Find Inhibitors of Chronic Active B-Cell Receptor Signaling (AID 485345; active = well fitted curve in the direction sought with a large enough effect in the main read-out, with a control signal flat, not every such curve was filed as active). A digest of the protocol: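 TMD8 ABC-DLBCL cells stably carrying doxycycline-inducible IkappaBalpha–green luciferase fusion plus unfused red luciferase; compounds 46 uM to 3 nM, 4 h at 37C with doxycycline. Corrected green/red luminescence ratio normalized to 10 uM MG-132 and basal cell wells; curves fitted.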

Assay [9] deals with Beta-2 adrenergic receptor (Homo sapiens) (UniProt P07550). In words: qHTS validation assay of beta-arrestin-biased ligands of beta2-adrenergic receptor (AID 485366). In outline:
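Tango cells expressing recombinant beta2-AR and beta-arrestin with tTA-driven luciferase, in DMEM with 1% FBS. Compounds were titrated up to 46 microM for 18 hr at 37 degrees C. Luminescence was read 15 min after substrate; curves were fitted and class-assigned.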

The target of assay [10] is ATP-dependent 6-phosphofructokinase (Trypanosoma brucei brucei) (UniProt O15648). As to the kind of experiment: qHTS Validation Assay to Find Inhibitors of T. brucei phosphofructokinase (AID 485368). A digest of the protocol:
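Activity was read as ADP production by luminescence (ADP-Glo) after 45 min at room temperature. The enzyme was 1.25nM PFK in 0.1M TEA pH 8.0 with 0.5 mM F6P, 0.1mM ATP and 5 mM MgCl2. Compounds were titrated up to 57 uM and % activity normalized to no-enzyme and full-enzyme controls.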

A short description of assay [11]: Quantitative high throughput screen for delayed death inhibitors of the malarial parasite plastid, 96 hour incubation (AID 488745).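 Note: luciferase-expressing P. falciparum in erythrocytes at 2% hematocrit and 0.1% parasitemia; series mostly up to about 29 µM; nearly all actives have a fitted effect of over 70% in size.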 A digest of the protocol:
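Growth of reporter-bearing P. falciparum in red cells is measured after 96 h with compound, covering two erythrocytic cycles. Luminescence from the integrated luciferase serves as the growth signal.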

Assay [12] in a line: Quantitative high throughput screen for delayed death inhibitors of the malarial parasite plastid, 48 hour incubation (AID 488752). Note: nearly all actives have a fitted effect of over 65% in size. In outline: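 One parasite generation (48 h, 37 C, 5% CO2) of luciferase-reporter P. falciparum in erythrocytes is run with test compound; decreased luminescence indicates inhibited growth.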
Assay [13] addresses Thioredoxin reductase 1, cytoplasmic (Rattus norvegicus) (UniProt O89049). In words: qHTS Assay for Substrates of Mammalian Selenoprotein Thioredoxin Reductase 1 (TrxR1) (AID 488772).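 Note: NADPH fluorescence in the first read after selenite addition and not the 8 min delta; series mostly up to about 57 µM; a drop in NADPH fluorescence below the no-compound background marks a TrxR1 substrate.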 A digest of the protocol: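 Quantitative HTS in Tris-HCl buffer at pH 7.5 with EDTA and Tween-20, using rat TrxR1, 400 uM NADPH and 400 uM selenite (final). A fall in initial NADPH fluorescence relative to background marked substrate behaviour.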

The target is the same in assay [14]. As to the kind of experiment: qHTS Assay for Inhibitors of Mammalian Selenoprotein Thioredoxin Reductase 1 (TrxR1) (AID 488773).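 Note: drop in NADPH fluorescence over an 8 min run after selenite addition; series mostly up to about 57 µM; nearly all actives have a fitted effect of over 40% in size.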 As to conditions: Potency: inhibition. In outline:
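Steps: enzyme (90 nM) plus NADPH (400 uM final), 5 min at ~22 deg C; compound added, 15 min; selenite (400 uM final) added; fluorescence followed for 8 min. Concentration-response curves derived from the normalized delta values.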

The target in assay [15] is Flap endonuclease 1 (Homo sapiens) (UniProt P39748). As to the kind of experiment: qHTS Validation Assay for the Inhibitors of Human Flap endonuclease 1 (FEN1) (AID 488816). A digest of the protocol: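 Human FEN1 (10 nM) preincubated 15 min at room temperature with compounds, then flap DNA substrate added at 50 nM final. Fluorescence read at 0 and 15 min; concentration-response fitted with four-parameter Hill equation.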

Assay [16] deals with M-phase phosphoprotein 8 (Homo sapiens) (UniProt Q99549). In words: qHTS Validation Assay for Inhibitors for MPP8 Chromodomain Interactions with Methylated Histone Tails (AID 488949).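 Note: AlphaScreen signal from MPP8 chromodomain bound to biotinylated H3K9me3 peptide; top concentration of the series differs between compounds; nearly all actives have a fitted effect of over 55% in size.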 In outline:
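Disruption of the preformed MPP8–trimethyl-H3K9 peptide complex (both 50 nM, 30 min, RT) is measured after 30 min compound exposure, using AlphaScreen proximity beads; aurintricarboxylic acid titration serves as plate control.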

Assay [17] concerns the target Chromobox protein homolog 1 (Homo sapiens) (UniProt P83916). As to the kind of experiment: qHTS Validation Assay for Inhibitors of HP1-beta Chromodomain Interactions with Methylated Histone Tails (AID 488953). Note: nearly all actives have a fitted effect of over 50% in size. Note: potency is the fitted concentration of half-maximal effect. A digest of the protocol: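 Measured as loss of AlphaScreen luminescence from streptavidin donor and nickel acceptor beads (10 ug/mL final) bridging HP1-beta and biotin-H3(1-18)K9me3, each 50 nM. Compounds met the preassembled complex for 30 min at RT.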

Assay [18] can be described thus: High Content Imaging Cell-Based qHTS for Inhibitors of the mTORC1 Signaling Pathway in MEF Cells (AID 2667).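 Note: Tsc2-/- p53-/- MEFs stably re-expressing wild-type Tsc2 exposed 24 h; series mostly up to about 38 µM.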 In outline: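 WT MEFs (Tsc2-/-, p53-/- re-expressing Tsc2), in DMEM + 10% FBS, were treated with compound for 24 h at 37 C. Cells were then fixed and stained for phospho-rpS6 Ser235/236 with propidium iodide as cell count. Values are % positive cells, with thresholds set against rapamycin-treated cells.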

Assay [19] deals with Methanococcus maripaludis chaperonin (MmCpn) (UniProt Q6LX38). As to the kind of experiment: High-Throughput Screening for Modulators of Cytosolic Chaperonin Activity: MmCpn Primary Screen (AID 488978).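 Note: 50 nM MmCpn enzyme hydrolysing 30 µM ATP at 37 °C.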 In outline: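 Measures ATPase turnover of the M. maripaludis chaperonin (50 nM final) against 30 uM ATP over 10 min at 37C, with compound added 5 min beforehand at room temperature. ADP is quantified by HTRF immunodetection.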
Methanococcus maripaludis chaperonin (MmCpn), sequence (Q6LX38 1-543): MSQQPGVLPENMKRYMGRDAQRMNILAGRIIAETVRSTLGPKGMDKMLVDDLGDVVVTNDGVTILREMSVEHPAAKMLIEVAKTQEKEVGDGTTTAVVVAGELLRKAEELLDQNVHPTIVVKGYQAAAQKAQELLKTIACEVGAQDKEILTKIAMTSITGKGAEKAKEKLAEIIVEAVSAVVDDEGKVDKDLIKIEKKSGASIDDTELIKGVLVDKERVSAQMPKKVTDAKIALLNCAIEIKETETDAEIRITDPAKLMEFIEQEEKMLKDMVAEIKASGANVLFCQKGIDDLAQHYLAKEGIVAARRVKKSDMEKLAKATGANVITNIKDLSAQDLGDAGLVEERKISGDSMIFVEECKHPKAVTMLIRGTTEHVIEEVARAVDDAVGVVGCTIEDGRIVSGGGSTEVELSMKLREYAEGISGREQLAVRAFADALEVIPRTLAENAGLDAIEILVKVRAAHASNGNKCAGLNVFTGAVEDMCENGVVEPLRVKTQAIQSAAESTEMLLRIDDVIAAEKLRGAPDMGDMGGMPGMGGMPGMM

Beta-2 adrenergic receptor (Homo sapiens), sequence (P07550 whole entry, looked up): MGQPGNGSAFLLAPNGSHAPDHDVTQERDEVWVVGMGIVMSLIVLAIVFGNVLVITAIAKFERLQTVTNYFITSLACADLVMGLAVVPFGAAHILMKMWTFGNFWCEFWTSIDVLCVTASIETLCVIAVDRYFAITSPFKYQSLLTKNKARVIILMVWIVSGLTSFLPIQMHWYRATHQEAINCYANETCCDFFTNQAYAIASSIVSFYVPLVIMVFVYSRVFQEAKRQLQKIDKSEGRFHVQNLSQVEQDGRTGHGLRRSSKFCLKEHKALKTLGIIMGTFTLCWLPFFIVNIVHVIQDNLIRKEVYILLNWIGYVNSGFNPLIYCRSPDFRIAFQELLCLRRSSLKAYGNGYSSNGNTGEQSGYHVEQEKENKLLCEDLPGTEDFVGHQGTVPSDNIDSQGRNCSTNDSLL
Chromobox protein homolog 1 (Homo sapiens), sequence (P83916 whole entry, looked up): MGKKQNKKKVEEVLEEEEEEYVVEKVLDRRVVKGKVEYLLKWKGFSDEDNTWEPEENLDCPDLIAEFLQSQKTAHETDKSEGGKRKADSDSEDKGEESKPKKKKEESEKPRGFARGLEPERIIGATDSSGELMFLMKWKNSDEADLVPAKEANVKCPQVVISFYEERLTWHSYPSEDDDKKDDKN
Tumor susceptibility gene 101 protein (Homo sapiens), sequence (Q99816 whole entry, looked up, the tested form may be a part): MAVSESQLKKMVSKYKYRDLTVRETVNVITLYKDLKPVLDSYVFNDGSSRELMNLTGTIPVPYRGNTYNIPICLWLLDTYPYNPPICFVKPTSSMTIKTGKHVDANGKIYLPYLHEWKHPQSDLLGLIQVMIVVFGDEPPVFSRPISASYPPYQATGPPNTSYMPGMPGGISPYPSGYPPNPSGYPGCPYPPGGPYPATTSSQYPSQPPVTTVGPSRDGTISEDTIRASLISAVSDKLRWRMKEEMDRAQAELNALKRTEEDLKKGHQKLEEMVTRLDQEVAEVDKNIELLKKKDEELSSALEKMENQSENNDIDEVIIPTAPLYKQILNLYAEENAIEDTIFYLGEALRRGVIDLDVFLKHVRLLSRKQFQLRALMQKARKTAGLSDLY
ATP-dependent 6-phosphofructokinase (Trypanosoma brucei brucei), sequence (O15648 whole entry, looked up): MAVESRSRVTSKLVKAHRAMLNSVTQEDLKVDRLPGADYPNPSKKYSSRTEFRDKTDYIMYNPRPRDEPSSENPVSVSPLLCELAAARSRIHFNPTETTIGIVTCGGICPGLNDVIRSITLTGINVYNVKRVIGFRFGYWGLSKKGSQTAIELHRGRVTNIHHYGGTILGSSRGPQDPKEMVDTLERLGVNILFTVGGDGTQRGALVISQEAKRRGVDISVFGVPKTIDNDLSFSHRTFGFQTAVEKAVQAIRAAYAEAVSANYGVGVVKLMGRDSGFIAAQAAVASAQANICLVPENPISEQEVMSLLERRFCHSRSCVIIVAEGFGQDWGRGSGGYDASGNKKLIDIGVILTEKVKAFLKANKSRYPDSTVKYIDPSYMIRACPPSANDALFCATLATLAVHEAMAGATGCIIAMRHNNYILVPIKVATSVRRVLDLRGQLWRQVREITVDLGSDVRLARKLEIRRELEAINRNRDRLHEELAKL
Thioredoxin reductase 1, cytoplasmic (Rattus norvegicus), sequence (O89049 whole entry, looked up): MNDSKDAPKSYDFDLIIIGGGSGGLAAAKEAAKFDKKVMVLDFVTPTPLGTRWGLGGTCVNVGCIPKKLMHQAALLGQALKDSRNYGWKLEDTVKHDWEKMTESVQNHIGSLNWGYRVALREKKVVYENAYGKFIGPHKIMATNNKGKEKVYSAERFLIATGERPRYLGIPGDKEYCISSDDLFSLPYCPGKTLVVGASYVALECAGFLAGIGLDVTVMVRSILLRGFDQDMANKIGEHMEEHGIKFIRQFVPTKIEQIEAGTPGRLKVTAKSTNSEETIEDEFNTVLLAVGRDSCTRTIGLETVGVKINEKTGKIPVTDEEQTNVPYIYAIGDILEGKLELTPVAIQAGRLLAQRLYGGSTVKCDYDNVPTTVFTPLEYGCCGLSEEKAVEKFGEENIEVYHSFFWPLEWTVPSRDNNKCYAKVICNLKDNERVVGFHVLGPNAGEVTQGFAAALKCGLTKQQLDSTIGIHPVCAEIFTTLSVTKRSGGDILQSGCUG
M-phase phosphoprotein 8 (Homo sapiens), sequence (Q99549 whole entry, looked up): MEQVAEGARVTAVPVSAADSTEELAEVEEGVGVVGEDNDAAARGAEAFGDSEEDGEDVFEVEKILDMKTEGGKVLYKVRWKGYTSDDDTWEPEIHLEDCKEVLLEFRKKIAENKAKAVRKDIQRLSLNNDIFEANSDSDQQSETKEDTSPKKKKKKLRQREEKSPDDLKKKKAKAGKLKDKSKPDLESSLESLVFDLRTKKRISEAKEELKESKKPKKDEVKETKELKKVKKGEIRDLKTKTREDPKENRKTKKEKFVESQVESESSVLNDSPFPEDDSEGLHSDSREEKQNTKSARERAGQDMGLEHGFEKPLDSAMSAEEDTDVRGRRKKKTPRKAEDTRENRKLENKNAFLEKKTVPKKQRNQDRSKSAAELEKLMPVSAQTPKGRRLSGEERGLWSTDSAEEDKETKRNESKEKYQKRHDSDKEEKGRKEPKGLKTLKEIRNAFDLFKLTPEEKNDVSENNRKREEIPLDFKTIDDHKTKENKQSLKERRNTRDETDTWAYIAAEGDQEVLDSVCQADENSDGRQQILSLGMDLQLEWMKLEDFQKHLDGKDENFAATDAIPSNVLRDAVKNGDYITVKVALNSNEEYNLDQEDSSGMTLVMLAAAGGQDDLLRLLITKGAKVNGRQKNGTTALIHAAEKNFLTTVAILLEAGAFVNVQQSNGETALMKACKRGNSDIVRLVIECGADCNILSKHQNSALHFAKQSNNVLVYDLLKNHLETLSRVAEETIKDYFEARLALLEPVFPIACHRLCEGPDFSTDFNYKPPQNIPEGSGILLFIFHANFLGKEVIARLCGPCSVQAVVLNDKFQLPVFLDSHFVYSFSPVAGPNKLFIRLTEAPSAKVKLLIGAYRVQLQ

For the compound `CC[N+](CC)(CC)CC(=O)Nc1c(C)cccc1C`, the call in assay [1], in assay [7], in assay [8], in assay [9] and in assay [13] was inactive. For the same compound, the Potency entry in assay [2], in assay [3], in assay [4], in assay [5], in [6] and in assay [10] was “inactive” throughout. The Potency entry in [11], in assay [12], in assay [14], in assay [15], in assay [16] and in assay [17] was “inactive” each time.
For the compound `COc1ccc(-c2cc3ncc(C)n3c(Nc3ncccc3C(N)=O)n2)cc1OC`, the result in [1], in assay [7], in assay [9] and in [13] was inactive. The Potency entry in assay [2], in assay [18], in assay [5], in [6], in assay [10] and in assay [15] was “inactive” throughout. In addition, the Potency result in assay [16] and in assay [17] was “inactive” each time.
As to `O=C(O)/C=C/c1cnc[nH]1`, the call in assay [1], in [7], in assay [8], in assay [9], in assay [13] and in assay [19] was inactive. Moreover, the Potency entry in [2], in assay [3], in assay [4], in assay [5], in assay [6] and in [10] was “inactive” throughout. The Potency entry in assay [11], in [12], in assay [14], in assay [15] and in assay [16] was “inactive” throughout.
As for `O=c1onc2cnc3ccccc3n12`, the compound was called inactive in assay [1], in assay [7], in assay [9], in [13] and in assay [19]. The Potency entry in assay [2], in assay [18], in assay [3], in [5], in assay [6] and in [11] was “inactive” throughout. The Potency result in [12], in assay [14], in assay [15] and in assay [16] was “inactive” throughout.
As for `NCCCCN=C(N)N`, the compound was called inactive in assay [1], in assay [7], in [8], in [9], in [13] and in assay [19]. For the same compound, the Potency entry in assay [2], in assay [3], in assay [4], in assay [5], in assay [6] and in assay [10] was “inactive” each time. The Potency entry in assay [11], in assay [12], in assay [14], in assay [15], in assay [16] and in [17] was “inactive” each time.
Turning to `O=c1cc(-c2ccccc2F)[nH]c2cc3c(cc12)OCO3`, the call in [1], in assay [7] and in assay [9] was inactive. In addition, the Potency entry in assay [2], in assay [18], in assay [5], in [6], in [10] and in [14] was “inactive” throughout. The Potency entry in assay [15] is “inactive”.
For `COc1cc(/C=C(\C#N)C(=O)Nc2nnc(C(F)(F)F)s2)ccc1OCc1ccc(C(F)(F)F)cc1C(F)(F)F`, the compound was classed as inactive in assay [1], in [7], in [9], in [13] and in [19]. The Potency result in [2], in [18], in assay [3], in assay [14], in assay [15] and in assay [16] was “inactive” in each case. For the same compound, the values for the Potency in assay [6] and in [17] were 10.6 µM (active) and 89.1 µM (active), respectively.
With `CCCc1c(-c2ccc(O)cc2)nn(-c2ccc(O)cc2)c1-c1ccc(O)cc1`, the result in assay [1], in assay [7], in assay [9], in [13] and in [19] was inactive. For the same compound, the Potency result in assay [2], in assay [18], in assay [3], in [6], in [12] and in assay [14] was “inactive” throughout. In addition, the Potency entry in assay [15] and in assay [16] was “inactive” throughout.
